Binding signal data for seven sequences are collected here from article PMC7862700, “An all-to-all approach to the identification of sequence-specific readers for epigenetic DNA modifications on cytosine”.

What all share (experiment): DAPPL (digital affinity profiling via proximity ligation, sequencing); 10 mM Tris-HCl pH 7.5, 50 mM NaCl, 1 mM DTT, 4% glycerol, room temperature, 30 min; GST-TFs on glutathione beads, 16-mer random dsDNA library, 0.1% formaldehyde crosslink after washing; high values mean tight binding
What all share (settings): protein: recombinant; tags: N-terminal GST; dsDNA, one strand shown

One test addresses T1, ERF (Homo sapiens, UniProt P50548 1-548).
T1 sequence: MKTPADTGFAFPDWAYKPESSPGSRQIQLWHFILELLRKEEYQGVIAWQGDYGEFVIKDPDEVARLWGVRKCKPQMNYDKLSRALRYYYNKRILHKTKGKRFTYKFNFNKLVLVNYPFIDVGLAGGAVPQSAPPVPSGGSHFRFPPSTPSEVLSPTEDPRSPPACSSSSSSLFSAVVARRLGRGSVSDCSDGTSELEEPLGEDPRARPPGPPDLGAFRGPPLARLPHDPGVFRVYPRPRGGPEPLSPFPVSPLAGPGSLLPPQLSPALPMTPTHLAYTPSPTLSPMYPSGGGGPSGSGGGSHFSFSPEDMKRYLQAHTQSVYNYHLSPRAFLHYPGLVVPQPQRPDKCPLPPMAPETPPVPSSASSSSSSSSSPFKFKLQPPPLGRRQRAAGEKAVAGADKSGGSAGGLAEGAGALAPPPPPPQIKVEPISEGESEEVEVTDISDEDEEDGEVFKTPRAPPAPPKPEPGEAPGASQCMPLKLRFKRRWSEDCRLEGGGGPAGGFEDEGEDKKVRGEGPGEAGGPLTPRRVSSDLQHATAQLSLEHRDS
In a few lines: (§1)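 The binding signal reported is, for every hexamer, its read frequency for a factor over its read frequency for the tag-only sample. Reads came from pools of yeast-expressed, GST-fused human transcription factors on glutathione beads, barcoded with DNA and mixed with that sample, which were incubated with 200 nmole of a random double-stranded 16-mer DNA library in Tris/NaCl/DTT/glycerol buffer at room temperature for 30 min. After washing, the pools were crosslinked with 0.1% formaldehyde, proximity-ligated with BsaI/T4 ligase for 1 h at 37 °C, PCR-amplified and sequenced on an Illumina NextSeq500.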

A further test has as its target T2, ETV3L (Homo sapiens, UniProt Q6ZN32 1-361).
T2 sequence: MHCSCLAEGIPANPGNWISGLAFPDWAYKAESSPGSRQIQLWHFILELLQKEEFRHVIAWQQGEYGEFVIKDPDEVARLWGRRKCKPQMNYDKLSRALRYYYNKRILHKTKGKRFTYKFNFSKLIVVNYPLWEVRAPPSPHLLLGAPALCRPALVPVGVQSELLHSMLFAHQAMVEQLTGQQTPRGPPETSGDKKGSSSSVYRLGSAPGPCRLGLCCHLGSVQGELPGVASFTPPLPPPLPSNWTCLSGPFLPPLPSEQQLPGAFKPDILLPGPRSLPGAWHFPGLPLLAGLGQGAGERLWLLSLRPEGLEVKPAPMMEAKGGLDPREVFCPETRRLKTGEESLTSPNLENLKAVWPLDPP
The essentials: as §1

A further test deals with T3, ETS2 (Homo sapiens, UniProt P15036 1-469).
T3 sequence: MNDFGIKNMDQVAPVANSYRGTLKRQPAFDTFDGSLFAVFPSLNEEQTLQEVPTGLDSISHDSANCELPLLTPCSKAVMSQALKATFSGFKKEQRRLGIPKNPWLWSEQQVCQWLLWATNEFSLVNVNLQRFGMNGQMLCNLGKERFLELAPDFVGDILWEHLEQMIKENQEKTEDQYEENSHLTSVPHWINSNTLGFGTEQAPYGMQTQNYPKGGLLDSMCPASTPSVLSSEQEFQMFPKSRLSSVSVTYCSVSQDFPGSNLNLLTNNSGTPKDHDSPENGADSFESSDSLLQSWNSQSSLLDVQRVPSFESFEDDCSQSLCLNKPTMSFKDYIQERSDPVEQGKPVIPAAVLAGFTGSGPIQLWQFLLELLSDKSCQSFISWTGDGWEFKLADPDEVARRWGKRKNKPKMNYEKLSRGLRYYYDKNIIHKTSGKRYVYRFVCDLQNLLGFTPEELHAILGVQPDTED
In a few lines: as §1

The target in another test is T4, SPDEF (Homo sapiens, UniProt O95238 1-335).
T4 sequence: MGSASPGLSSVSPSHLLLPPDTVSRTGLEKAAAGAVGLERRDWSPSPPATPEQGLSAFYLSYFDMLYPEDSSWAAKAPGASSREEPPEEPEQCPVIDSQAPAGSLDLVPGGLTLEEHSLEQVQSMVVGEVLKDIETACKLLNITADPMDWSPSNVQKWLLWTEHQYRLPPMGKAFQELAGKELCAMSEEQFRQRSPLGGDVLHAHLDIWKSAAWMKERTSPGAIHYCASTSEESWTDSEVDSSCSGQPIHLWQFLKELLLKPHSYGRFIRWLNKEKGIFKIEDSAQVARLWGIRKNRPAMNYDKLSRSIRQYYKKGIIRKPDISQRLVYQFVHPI
In a few lines: as §1

The target in a further test is T5, ETV7 (Homo sapiens, UniProt Q9Y603 1-341).
T5 sequence: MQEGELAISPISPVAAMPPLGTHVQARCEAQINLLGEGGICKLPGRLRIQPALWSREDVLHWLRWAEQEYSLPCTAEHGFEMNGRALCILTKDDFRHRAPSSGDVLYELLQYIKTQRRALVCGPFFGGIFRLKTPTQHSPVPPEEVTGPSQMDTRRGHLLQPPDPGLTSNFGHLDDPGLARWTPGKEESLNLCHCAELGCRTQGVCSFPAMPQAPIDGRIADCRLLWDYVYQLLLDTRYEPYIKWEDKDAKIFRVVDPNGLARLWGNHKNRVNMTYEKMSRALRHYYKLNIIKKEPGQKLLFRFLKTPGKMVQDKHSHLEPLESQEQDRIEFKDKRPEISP
The essentials: as §1

For another test, the target named is T6, ELF5 (Homo sapiens, UniProt Q9UKW6-2 1-255).
T6 sequence: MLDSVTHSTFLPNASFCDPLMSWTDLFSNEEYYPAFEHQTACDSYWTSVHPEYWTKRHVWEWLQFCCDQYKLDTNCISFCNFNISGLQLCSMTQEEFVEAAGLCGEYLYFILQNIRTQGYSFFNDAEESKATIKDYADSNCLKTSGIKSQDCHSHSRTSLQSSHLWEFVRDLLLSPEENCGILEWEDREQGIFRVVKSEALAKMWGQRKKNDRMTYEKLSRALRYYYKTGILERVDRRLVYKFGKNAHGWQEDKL
The essentials:
as §1

Another test has as its target T7, ETV3 (Homo sapiens, UniProt P41162-2 1-143).
T7 sequence: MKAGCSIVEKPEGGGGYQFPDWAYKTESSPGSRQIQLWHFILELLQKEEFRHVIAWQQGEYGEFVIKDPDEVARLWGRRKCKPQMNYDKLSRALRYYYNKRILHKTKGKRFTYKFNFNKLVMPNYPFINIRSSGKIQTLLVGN
The essentials: as §1

Another test addresses ETV6 (Homo sapiens, UniProt P41212 1-452). In a few lines:
as §1

Sequence of ETV6 (P41212 whole entry): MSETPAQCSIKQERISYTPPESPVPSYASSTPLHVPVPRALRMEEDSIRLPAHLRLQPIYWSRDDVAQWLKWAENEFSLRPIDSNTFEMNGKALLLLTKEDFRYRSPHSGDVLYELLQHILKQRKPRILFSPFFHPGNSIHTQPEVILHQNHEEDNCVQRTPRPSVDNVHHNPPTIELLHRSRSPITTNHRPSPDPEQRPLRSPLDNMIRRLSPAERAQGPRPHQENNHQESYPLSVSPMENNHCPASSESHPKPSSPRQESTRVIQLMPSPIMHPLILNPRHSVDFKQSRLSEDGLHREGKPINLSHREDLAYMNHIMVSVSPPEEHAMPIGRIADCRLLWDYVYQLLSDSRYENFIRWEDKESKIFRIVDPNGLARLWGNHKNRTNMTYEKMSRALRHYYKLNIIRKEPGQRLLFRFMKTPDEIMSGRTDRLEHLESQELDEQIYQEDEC

For TTGCGA, the binding signal with ERF was 1.29 fold enrichment (6-mer frequency, TF over GST control); in the test with ETV3L it was 1.14 fold enrichment (6-mer frequency, TF over GST control); with ETS2 it was 1.14 fold enrichment (6-mer frequency, TF over GST control); with SPDEF, 1.11 fold enrichment (6-mer frequency, TF over GST control); with ETV7, 1.14 fold enrichment (6-mer frequency, TF over GST control); with ELF5, 1.12 fold enrichment (6-mer frequency, TF over GST control). In addition, the binding signal in the test with ETV3 is 1.08 fold enrichment (6-mer frequency, TF over GST control); with ETV6, 1.11 fold enrichment (6-mer frequency, TF over GST control).
In the case of ATTGAC, the binding signal with ERF is 1.24 fold enrichment (6-mer frequency, TF over GST control); in the test with ETV3L it was 1.26 fold enrichment (6-mer frequency, TF over GST control); in the test with ETS2 it was 1.36 fold enrichment (6-mer frequency, TF over GST control); in the test with SPDEF, 1.12 fold enrichment (6-mer frequency, TF over GST control); with ETV7 it was 1.25 fold enrichment (6-mer frequency, TF over GST control); in the test with ELF5, 1.19 fold enrichment (6-mer frequency, TF over GST control). The binding signal with ETV3 was 1.21 fold enrichment (6-mer frequency, TF over GST control); with ETV6, 1.23 fold enrichment (6-mer frequency, TF over GST control).
Regarding ACTTCC, the binding signal with ERF is 7.03 fold enrichment (6-mer frequency, TF over GST control); with ETV3L, 7.94 fold enrichment (6-mer frequency, TF over GST control); in the test with ETS2, 8.81 fold enrichment (6-mer frequency, TF over GST control); with SPDEF, 8.64 fold enrichment (6-mer frequency, TF over GST control); with ETV7, 7.8 fold enrichment (6-mer frequency, TF over GST control); with ELF5, 12.5 fold enrichment (6-mer frequency, TF over GST control). The binding signal in the test with ETV3 is 9.02 fold enrichment (6-mer frequency, TF over GST control); in the test with ETV6, 10.9 fold enrichment (6-mer frequency, TF over GST control).
With TTAGCT, the binding signal in the test with ERF is 1.2 fold enrichment (6-mer frequency, TF over GST control); in the test with ETV3L, 1.16 fold enrichment (6-mer frequency, TF over GST control); with ETS2, 1.26 fold enrichment (6-mer frequency, TF over GST control); with SPDEF, 1.08 fold enrichment (6-mer frequency, TF over GST control); with ETV7, 1.17 fold enrichment (6-mer frequency, TF over GST control); with ELF5 it was 1.13 fold enrichment (6-mer frequency, TF over GST control). Besides, the binding signal was 1.19 fold enrichment (6-mer frequency, TF over GST control) with ETV3 and 1.26 fold enrichment (6-mer frequency, TF over GST control) with ETV6.
As for GATTTT, the binding signal with ERF is 1.16 fold enrichment (6-mer frequency, TF over GST control); with ETV3L it was 1.24 fold enrichment (6-mer frequency, TF over GST control); with ETS2 it was 1.17 fold enrichment (6-mer frequency, TF over GST control); with SPDEF, 1.14 fold enrichment (6-mer frequency, TF over GST control); with ETV7 it was 1.13 fold enrichment (6-mer frequency, TF over GST control); in the test with ELF5 it was 1.13 fold enrichment (6-mer frequency, TF over GST control). The binding signal with ETV3 is 1.08 fold enrichment (6-mer frequency, TF over GST control); with ETV6, 1.11 fold enrichment (6-mer frequency, TF over GST control).
With AGAATT, the binding signal was 1.17 fold enrichment (6-mer frequency, TF over GST control) with ERF; 1.17 fold enrichment (6-mer frequency, TF over GST control) with ETV3L; 1.14 fold enrichment (6-mer frequency, TF over GST control) with ETS2; 1.05 fold enrichment (6-mer frequency, TF over GST control) in the test with SPDEF; 1.13 fold enrichment (6-mer frequency, TF over GST control) in the test with ETV7; 1.1 fold enrichment (6-mer frequency, TF over GST control) with ELF5. The binding signal in the test with ETV3 is 1.09 fold enrichment (6-mer frequency, TF over GST control); with ETV6, 1.2 fold enrichment (6-mer frequency, TF over GST control).
For GACCTT, the binding signal with ERF is 1.5 fold enrichment (6-mer frequency, TF over GST control); with ETV3L, 1.64 fold enrichment (6-mer frequency, TF over GST control); with ETS2 it was 1.49 fold enrichment (6-mer frequency, TF over GST control); with SPDEF, 1.66 fold enrichment (6-mer frequency, TF over GST control); in the test with ETV7, 1.41 fold enrichment (6-mer frequency, TF over GST control); with ELF5, 1.62 fold enrichment (6-mer frequency, TF over GST control). Also, the binding signal with ETV3 is 1.5 fold enrichment (6-mer frequency, TF over GST control); with ETV6, 1.5 fold enrichment (6-mer frequency, TF over GST control).
